This is an account of results in the supplement of paper PMC12024529.

For the assay, the system named is HEK293 WT BDD-FVIII-Gluc. Description: secreted FVIII-Gluc luciferase Z-score vs DMSO control; higher = more FVIII-Gluc secretion. Conditions: 5 µM. On the procedure: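 Natural plant-compound library (480 compounds, ST catalogue IDs) screened on HEK293 cells stably expressing WT BDD-FVIII-Gaussia luciferase fusion at 5 µM. Secreted Gluc activity in the medium is given as a Z-score relative to DMSO controls.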
In the case of `CC1(C)CC[C@]2(C(=O)O)CC[C@]3(C)C(=CCC4[C@@]5(C)CC[C@H](O)C(C)(C)C5[C@H](O)C[C@]43C)C2C1` (stereo not given in full), the “secreted FVIII-Gluc luciferase Z-score” value was determined as 0.207.

With `Cc1cc(O)cc(O)c1`, the “secreted FVIII-Gluc luciferase Z-score” value stood at 0.642.

Turning to `CCc1cn(C2CC(O)C(CO)O2)c(=O)[nH]c1=O` (stereo not given), the “secreted FVIII-Gluc luciferase Z-score” value was -0.382.

As for `CC(=O)O[C@H]1C(=O)[C@@]2(C)C([C@H](OC(=O)c3ccccc3)[C@]3(O)C[C@H](OC(=O)[C@@H](O)[C@@H](NC(=O)c4ccccc4)c4ccccc4)C(C)=C1C3(C)C)[C@]1(OC(C)=O)CO[C@@H]1C[C@@H]2O` (stereo not given in full), the “secreted FVIII-Gluc luciferase Z-score” value was -3.56.

For the compound `O=C1CC(c2ccc(O)cc2)Oc2cc(O)cc(O)c21` (stereo not given), the “secreted FVIII-Gluc luciferase Z-score” value is -0.524.

Take `CCn1nc(C(=O)O)c(=O)c2cc3c(cc21)OCO3`: the “secreted FVIII-Gluc luciferase Z-score” value is -1.17.

With `COc1ccc2oc(-c3ccc(O)cc3)cc(=O)c2c1`, the “secreted FVIII-Gluc luciferase Z-score” value is 1.23.

On to `COc1ccc(-c2coc3cc(O)ccc3c2=O)cc1`, for which the “secreted FVIII-Gluc luciferase Z-score” value came to 0.632.

On to `COc1ccc(-c2oc3ccccc3c(=O)c2O)cc1`, for which the “secreted FVIII-Gluc luciferase Z-score” value was -1.09.

Regarding `CC(=O)Oc1cc(OC(C)=O)c2c(=O)cc(-c3ccc(OC(C)=O)c(OC(C)=O)c3)oc2c1`, the “secreted FVIII-Gluc luciferase Z-score” value came to 0.33.

Turning to `COc1cc2nc(N3CCN(C(=O)c4ccco4)CC3)nc(N)c2cc1OC`, the “secreted FVIII-Gluc luciferase Z-score” value worked out at 0.161.

Take `O=c1c(O)c(-c2ccccc2)oc2cc(O)cc(O)c12`: the “secreted FVIII-Gluc luciferase Z-score” value came out at 0.586.

`O=c1c2ccccc2oc2cc(O)c(C3COCC(CO)C(O)C(O)C3O)c(O)c12` (stereo not given): the “secreted FVIII-Gluc luciferase Z-score” value amounted to 0.341.

As for `O=c1c(-c2ccc(O[C@@H]3O[C@H](CO)[C@@H](O)[C@H](O)[C@H]3O)cc2)coc2cc(O)cc(O)c12`, the “secreted FVIII-Gluc luciferase Z-score” value was determined as 0.683.

As to `COc1ccccc1-c1oc2ccccc2c(=O)c1O`, the “secreted FVIII-Gluc luciferase Z-score” value was -0.65.

As to `COc1cc2c(cc1OC)C(=O)Cc1ccc3c(c1CN(C)CC2)OCO3`, the “secreted FVIII-Gluc luciferase Z-score” value was 0.000104.

With `C[S+]([O-])CCC(N)C(=O)O` (stereo not given), the “secreted FVIII-Gluc luciferase Z-score” value came out at 1.1.

With `COC1=CC(=O)CC(C)C12Oc1c(Cl)c(OC)cc(OC)c1C2=O` (stereo not given), the “secreted FVIII-Gluc luciferase Z-score” value amounted to 0.0156.

In the case of `OC[C@H]1O[C@@H](OC[C@H]2O[C@@H](O)[C@H](O)[C@@H](O)[C@@H]2O)[C@H](O)[C@@H](O)[C@@H]1O`, the “secreted FVIII-Gluc luciferase Z-score” value was found to be 0.42.

Consider `COc1cn(C2OC(CO)C(O)C2O)c(=O)[nH]c1=O` (stereo not given), for which the “secreted FVIII-Gluc luciferase Z-score” value is -0.271.

As to `NC(=O)C1CCCN1C(=O)C(Cc1cnc[nH]1)NC(=O)C1CCC(=O)N1` (stereo not given), the “secreted FVIII-Gluc luciferase Z-score” value was determined as 0.443.

Take `COc1ccc2oc(-c3cccc(OC)c3OC)cc(=O)c2c1`: the “secreted FVIII-Gluc luciferase Z-score” value worked out at 0.436.

As to `CC1C(=O)OC2CC34C5CC(C(C)(C)C)C36C(OC(=O)C6O)OC4(C(=O)O5)C21O` (stereo not given), the “secreted FVIII-Gluc luciferase Z-score” value was -0.604.

As to `OC[C@@H]1OC(O)[C@@H](O)[C@H](O)[C@H]1O[C@H]1O[C@H](CO)[C@@H](O)[C@H](O)[C@H]1O` (stereo not given in full), the “secreted FVIII-Gluc luciferase Z-score” value was 0.204.

In the case of `CC1=CCC2(C)CCC(O)(C(C)C)C2C(OC(=O)c2ccc(O)cc2)C1` (stereo not given), the “secreted FVIII-Gluc luciferase Z-score” value was found to be 0.752.

Consider `O=C1C[C@@H](c2ccccc2)Oc2cc(O)cc(O)c21`, for which the “secreted FVIII-Gluc luciferase Z-score” value came out at 0.733.

As to `C[C@H](CCC(=O)O)[C@H]1CC[C@H]2[C@@H]3CC[C@@H]4C[C@H](O)CC[C@]4(C)[C@H]3CC[C@]12C`, the “secreted FVIII-Gluc luciferase Z-score” value stood at 1.27.

As for `O=C1c2ccccc2C(=O)c2c1ccc(O)c2O`, the “secreted FVIII-Gluc luciferase Z-score” value came out at 0.508.

Consider `COc1ccc(-c2oc3ccc(C)cc3c(=O)c2O)cc1OC`, for which the “secreted FVIII-Gluc luciferase Z-score” value is -0.624.

Regarding `O=c1c(O)c(-c2ccc(O)cc2)oc2ccc(O)cc12`, the “secreted FVIII-Gluc luciferase Z-score” value came to 0.433.

Regarding `COc1ccccc1CC(Cc1nc2ccccc2[nH]1)c1nc2ccccc2[nH]1` (stereo not given), the “secreted FVIII-Gluc luciferase Z-score” value amounted to 0.163.

Regarding `Cc1c(-c2c(C)c(=O)c3c(C(C)C)c(=O)c(=O)c(C=O)c-3c2=O)c(O)c2c(C=O)c(O)c(O)c(C(C)C)c2c1O`, the “secreted FVIII-Gluc luciferase Z-score” value is -0.893.

As to `N[C@H](CCC(=O)O)C(=O)O`, the “secreted FVIII-Gluc luciferase Z-score” value is -0.453.

As to `NC[C@@H]1O[C@H](O[C@H]2[C@@H](O)[C@H](O[C@@H]3[C@@H](O)[C@H](N)C[C@H](N)[C@H]3O[C@H]3O[C@H](CN)[C@@H](O)[C@H](O)[C@H]3N)O[C@@H]2CO)[C@H](N)[C@@H](O)[C@@H]1O`, the “secreted FVIII-Gluc luciferase Z-score” value was determined as 0.572.

Take `OCC1OC(n2cnc3cncnc32)C(O)C1O` (stereo not given): the “secreted FVIII-Gluc luciferase Z-score” value is -0.247.

As for `O=c1cc(-c2ccccc2O)oc2cc(O)cc(O)c12`, the “secreted FVIII-Gluc luciferase Z-score” value stood at 0.64.

With `O=c1c(O)c(-c2ccc(O)c(O)c2)oc2ccccc12`, the “secreted FVIII-Gluc luciferase Z-score” value was -0.791.

Regarding `N[C@@H](CSCC(=O)O)C(=O)O`, the “secreted FVIII-Gluc luciferase Z-score” value turned out to be 0.103.

Regarding `O=c1c(-c2ccc(O)cc2)coc2cc(O)cc(O)c12`, the “secreted FVIII-Gluc luciferase Z-score” value was -1.4.

Turning to `COc1ccc(CCN(C)CCCC(C#N)(c2ccc(OC)c(OC)c2)C(C)C)cc1OC` (stereo not given), the “secreted FVIII-Gluc luciferase Z-score” value stood at 0.188.
